Assay [1] can be described thus: qHTS RealTime-Glo MT Cell Viability Assay in HEK293 cells - 40 hour (AID 1224874). Note: nearly all actives have a fitted effect of over 50% in size. Note: potency is the fitted concentration of half-maximal effect. Conditions: RealTime-Glo luminescence; max response: stronger effect = lower value. Put shortly: (§1)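 HEK293 + NanoLuc + prosubstrate, 600 cells/well; 5 h, 37 C/5% CO2; compound 23 nL in DMSO by pintool; 37 C; luminescence read at 0, 8, 16, 24, 32 and 40 h time points.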
(In general: Quantitative high-throughput screening tests each substance at several concentrations.)

Assay [2] is described as follows: A CellTox Green Cytotoxicity Assay to monitor cytotoxicity in HepG2 cells - 16 hour (AID 1224876). Note: nearly all actives have a fitted effect of over 45% in size. Note: potency is the fitted concentration of half-maximal effect. Put shortly:
(§2)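 Measurements at 0, 8, 16, 24, 32 and 40 h of treatment captured CellTox Green fluorescence in HepG2 cells that had been co-plated with reagent and preincubated 5 h at 37 C/5% CO2.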

Assay [3] is described as follows: qHTS RealTime-Glo MT Cell Viability Assay in HepG2 cells - 32 hour (AID 1224877). Note: nearly all actives have a fitted effect of over 55% in size. A digest of the protocol:
(§3)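 Compound treatment began 5 h after plating HepG2 cells (600/well) with NanoLuc luciferase and prosubstrate. Plates stayed at 37 C for 40 h; luminescence was captured at six time points, 0 h through 40 h.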

A short description of assay [4]: A CellTox Green Cytotoxicity Assay to monitor cytotoxicity in HepG2 cells - 24 hour (AID 1224878). Note: nearly all actives have a fitted effect of over 45% in size. Note: potency is the fitted concentration of half-maximal effect. Put shortly:
as §2

Assay [5] is described as follows: A CellTox Green Cytotoxicity Assay to monitor cytotoxicity in HepG2 cells - 40 hour (AID 1224879). Note: nearly all actives have a fitted effect of over 40% in size. Note: potency is the fitted concentration of half-maximal effect. Put shortly:
as §2

Assay [6] in a line: qHTS RealTime-Glo MT Cell Viability Assay in HEK293 cells - 0 hour (AID 1224880). Note: top concentration of the series differs between compounds; nearly all actives have a fitted effect of over 45% in size. Put shortly: as §1
The nature of assay [7]: A CellTox Green Cytotoxicity Assay to monitor cytotoxicity in HEK293 cells - 32 hour (AID 1224881). Note: nearly all actives have a fitted effect of over 40% in size. Note: potency is the fitted concentration of half-maximal effect. Put shortly:
(§4)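 Tox21 screen in HEK293: membrane-impermeant cyanine dye fluoresces on binding dead-cell DNA; compound pinned 5 h post-seeding, plates held at 37 C, signal read repeatedly through 40 h.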

Assay [8] can be described thus: A CellTox Green Cytotoxicity Assay to monitor cytotoxicity in HepG2 cells - 0 hour (AID 1224882). Note: nearly all actives have a fitted effect of over 35% in size. Note: potency is the fitted concentration of half-maximal effect. Put shortly: as §2
A short description of assay [9]: A CellTox Green Cytotoxicity Assay to monitor cytotoxicity in HepG2 cells - 32 hour (AID 1224883). Note: nearly all actives have a fitted effect of over 50% in size. Note: potency is the fitted concentration of half-maximal effect. A digest of the protocol: as §2
A short description of assay [10]: A CellTox Green Cytotoxicity Assay to monitor cytotoxicity in HEK293 cells - 8 hour (AID 1224884). Note: nearly all actives have a fitted effect of over 35% in size. Note: potency is the fitted concentration of half-maximal effect. A digest of the protocol: as §4
Assay [11] in a line: qHTS RealTime-Glo MT Cell Viability Assay in HepG2 cells - 16 hour (AID 1224885). Note: nearly all actives have a fitted effect of over 50% in size. A digest of the protocol:
as §3

Assay [12] in a line: qHTS RealTime-Glo MT Cell Viability Assay in HEK293 cells - 24 hour (AID 1224886). For activity change, negative = cytotoxicity: top concentration of the series differs between compounds. Note: nearly all actives have a fitted effect of over 50% in size. Note: potency is the fitted concentration of half-maximal effect. A digest of the protocol: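 Quantitative high-throughput screen of the Tox21 10K library in HEK293: cells and RealTime-Glo reagents plated together, compound added at 5 h, luminescence monitored through 40 h at 37 C.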
Assay [13] is described as follows: qHTS RealTime-Glo MT Cell Viability Assay in HEK293 cells - 8 hour (AID 1224887). A digest of the protocol:
as §1

Assay [14] in a line: qHTS RealTime-Glo MT Cell Viability Assay in HepG2 cells - 0 hour (AID 1224889). Note: nearly all actives have a fitted effect of over 50% in size. A digest of the protocol:
as §3

Assay [15] is described as follows: A CellTox Green Cytotoxicity Assay to monitor cytotoxicity in HepG2 cells - 8 hour (AID 1224890). Note: nearly all actives have a fitted effect of over 45% in size. Note: potency is the fitted concentration of half-maximal effect. Put shortly: as §2
A short description of assay [16]: qHTS assay to identify small molecule antagonists of the estrogen receptor alpha (ER-alpha) signaling pathway using the BG1 cell line in the presence of 0.1 nM 17-beta-estradiol - cell viability counter screen (AID 1259241). Note: nearly all actives have a fitted effect of over 40% in size. Put shortly:
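In this screen, hormone-deprived VM7Luc4E2 cells were seeded at 4,000 per well, dosed with compound and 0.1 nM estradiol final, and incubated 22 hr at 37C and 5% CO2; fluorogenic live-cell protease signal reported viability.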

Assay [17] in a line: qHTS assay to identify small molecule antagonists of the androgen receptor (AR) signaling pathway using the MDA cell line in the presence of 0.5 nM R1881 - cell viability counter screen (AID 1259242). Note: nearly all actives have a fitted effect of over 45% in size. Put shortly:
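Concentration-response screen of compounds for toxicity in MDA-kb2 reporter cells: 16 hr at 37C with 0.5 nM R1881, endpoint live-cell protease fluorescence measured in the reporter wells.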

Assay [18] can be described thus: A CellTox Green Cytotoxicity Assay to monitor cytotoxicity in HEK293 cells - 24 hour (AID 1224875). A digest of the protocol: as §4
The nature of assay [19]: A CellTox Green Cytotoxicity Assay to monitor cytotoxicity in HEK293 cells - 16 hour (AID 1224888). Note: nearly all actives have a fitted effect of over 35% in size. Put shortly:
as §4

Assay [20] concerns the target Androgen receptor (Homo sapiens) (UniProt P10275). In words: qHTS assay to identify small molecule antagonists of the androgen receptor (AR) signaling pathway using the MDA cell line in the presence of 0.5 nM R1881 (AID 1259243). Note: nearly all actives have a fitted effect of over 50% in size. Note: potency is the fitted concentration of half-maximal effect. A digest of the protocol: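 With R1881 held at 0.5 nM (final), compound effects on MMTV-luciferase expression in MDA-kb2 cells were scored by luminescence after a 16 hr, 37C incubation.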

13 molecules from PubChem BioAssay (Tox21) can be followed below.

The structures appear in SMILES notation. Values joined by “and” are separate entries in the source; they are usually repeats but may differ in a detail not shown here. Equal entries are not always repeated. Results filed as inconclusive are left out. Where a structure was tested more than once in an assay, its records may differ in their call. Active and inactive are the calls of the source. Calls come from the whole dose curve; as a rule, active = well fitted curve in the direction sought with a large enough effect in the repeat runs; inconclusive = weak or mixed curves; inactive = no such curve, though single readings can be large; an effect the other way counts as inactive or inconclusive.
% is set by controls: 0 for no effect and ±100 for the full control effect.

Sequence of Androgen receptor (Homo sapiens) (P10275 whole entry, looked up): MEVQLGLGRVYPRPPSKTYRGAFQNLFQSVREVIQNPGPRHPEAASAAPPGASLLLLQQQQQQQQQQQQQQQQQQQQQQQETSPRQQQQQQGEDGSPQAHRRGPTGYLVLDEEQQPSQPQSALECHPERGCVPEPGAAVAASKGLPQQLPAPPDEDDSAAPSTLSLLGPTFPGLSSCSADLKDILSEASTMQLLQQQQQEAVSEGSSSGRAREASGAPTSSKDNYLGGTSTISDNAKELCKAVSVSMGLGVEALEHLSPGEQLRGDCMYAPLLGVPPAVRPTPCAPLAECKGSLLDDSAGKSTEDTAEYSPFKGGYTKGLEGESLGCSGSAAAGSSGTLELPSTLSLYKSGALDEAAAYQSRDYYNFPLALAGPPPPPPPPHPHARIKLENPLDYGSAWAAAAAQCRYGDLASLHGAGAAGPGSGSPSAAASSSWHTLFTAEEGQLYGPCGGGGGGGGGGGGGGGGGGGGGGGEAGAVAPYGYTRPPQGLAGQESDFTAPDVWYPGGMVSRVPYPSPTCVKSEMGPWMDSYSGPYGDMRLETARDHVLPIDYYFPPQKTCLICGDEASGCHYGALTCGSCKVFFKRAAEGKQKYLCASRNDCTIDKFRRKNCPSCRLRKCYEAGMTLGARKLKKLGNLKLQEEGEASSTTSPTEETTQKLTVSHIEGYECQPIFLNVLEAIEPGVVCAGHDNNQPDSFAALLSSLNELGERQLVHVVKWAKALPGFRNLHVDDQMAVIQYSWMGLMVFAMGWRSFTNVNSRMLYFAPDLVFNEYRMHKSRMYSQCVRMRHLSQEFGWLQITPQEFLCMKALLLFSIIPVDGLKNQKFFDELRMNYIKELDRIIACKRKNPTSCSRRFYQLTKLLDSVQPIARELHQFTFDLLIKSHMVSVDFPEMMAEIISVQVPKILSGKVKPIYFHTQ

In the case of `C1CN2CCN1CC2`, in assay [1], the max response was 1.08% (inactive) and 21.8% (inactive). Besides, the Potency entry was “inactive and 21.9 µM (active)” in assay [2]; “inactive and 21.9 µM (active)” in [4]; “inactive and 21.9 µM (active)” in assay [5]; “inactive and 21.9 µM (active)” in assay [7]; “inactive and 21.9 µM (active)” in [8]; “inactive and 21.9 µM (active)” in assay [9]. In addition, the Potency result in [10] is “inactive and 21.9 µM (active)”; in assay [15] it was “inactive and 24.5 µM (active)”. In addition, the molecule was called inactive in [3], in [6], in assay [11], in assay [13] and in assay [14]. In addition, the Potency entry in [12] and in [16] was “inactive” in each case.
In the case of `C=CCO`, in assay [1], the max response was 4.57% (inactive) and 0.311% (inactive). Also, the Potency entry was “inactive and 24.5 µM (active)” in [2]; “inactive and 24.5 µM (active)” in [4]; “inactive and 24.5 µM (active)” in assay [5]; “inactive and 38.9 µM (active)” in assay [7]; “inactive and 24.5 µM (active)” in [9]; “inactive and 27.5 µM (active)” in [10]. The Potency entry in [15] was “inactive and 27.5 µM (active)”. The result in assay [3], in [6], in assay [11], in [13], in [14] and in assay [17] was inactive. In addition, the Potency entry in assay [12] and in assay [16] was “inactive” in each case.
As to `CCCCCCCCCCCC#N`, in [1], the max response was -12% (inactive) and 12.1% (inactive). For the same molecule, the Potency entry in assay [2] is “inactive and 45.2 µM (active)”; in [4], “inactive and 45.2 µM (active)”; in [5], “inactive and 50.7 µM (active)”; in assay [7], “inactive and 40.3 µM (active)”; in assay [8], “inactive and 45.2 µM (active)”; in assay [9], “inactive and 45.2 µM (active)”. For the same molecule, the Potency result in assay [10] is “inactive and 45.2 µM (active)”; in assay [15], “inactive and 40.3 µM (active)”. Further, the outcome in [3], in assay [6], in assay [11], in assay [13] and in [14] was inactive. Besides, the Potency entry in assay [12] and in [16] was “inactive” each time.
As to `CC(Br)C(=O)O` (configuration not stated), the max response in assay [1] was 0.901% (inactive) and -24.8% (inactive). Also, the Potency entry in assay [18], in assay [4], in assay [5], in assay [7], in assay [9] and in assay [10] was “inactive” in each case. For the same molecule, the Potency entry in assay [12], in [19], in assay [15] and in [16] was “inactive” in each case. For the same molecule, the molecule was called inactive in assay [3], in assay [6], in assay [11], in assay [13], in assay [14] and in assay [17].
As for `O=C(O)c1ccccn1`, the max response in assay [1] was -2.82% (inactive) and 14.7% (inactive). In addition, the Potency entry in assay [18], in [4], in assay [5], in [7], in assay [9] and in assay [10] was “inactive” in each case. Besides, the Potency entry in [12], in [19], in assay [15] and in assay [16] was “inactive” throughout. The molecule was classed as inactive in assay [3], in assay [6], in assay [11], in [13] and in assay [14].
`O=S(=O)(c1ccc(O)cc1)c1ccc(O)cc1`: the max response in assay [1] is -19.2% (inactive). Besides, the Potency result in [18], in assay [4], in assay [5], in assay [7], in [9] and in [10] was “inactive” each time. Besides, the Potency entry in [12], in [19], in assay [15] and in assay [16] was “inactive” in each case. Also, the outcome in [3], in [6], in assay [11], in assay [13], in assay [14] and in [17] was inactive.
In the case of `C=C(C)CCl`, the max response in assay [1] is 0.792% (inactive) and 2.61% (inactive). The Potency result in [18], in assay [4], in assay [5], in [7], in [8] and in assay [9] was “inactive” in each case. Besides, the Potency result in assay [10], in [19], in assay [15], in assay [16] and in assay [20] was “inactive” each time. Moreover, the result in assay [3], in assay [6], in assay [11], in assay [13], in assay [14] and in [17] was inactive. In assay [12], the activity change, negative = cytotoxicity is 6.36% [at 6.97 µM] (inactive).
For the molecule `CCC[N+](=O)[O-]`, the max response in [1] was 7.7% (inactive). In addition, the Potency result in [18], in assay [7], in assay [8], in assay [10], in [12] and in [19] was “inactive” throughout. Moreover, in [15], the Potency entry is “inactive”. Besides, the molecule was classed as inactive in assay [3], in assay [6], in assay [11], in assay [13], in [14] and in [17]. For the same molecule, the Potency in assay [4] was 24.1 µM (active) and inactive; in assay [5], 24.1 µM (active) and inactive; in assay [9], 21.5 µM (active) and inactive.
In the case of `Nc1ccc(Cc2ccc(N)cc2)cc1`, the max response in assay [1] was -10.2% (inactive). For the same molecule, the Potency entry in [18], in assay [4], in [5], in [7], in assay [8] and in assay [9] was “inactive” throughout. In addition, the Potency entry in [10], in [12], in assay [19], in [15] and in [16] was “inactive” in each case. Further, the call in assay [3], in assay [6], in [11], in assay [13], in assay [14] and in [17] was inactive.
As to `CCCC1COC(Cn2cncn2)(c2ccc(Cl)cc2Cl)O1` (configuration not stated), the Potency is 25 µM (active) and 21.9 µM (active) in assay [1]; 49.9 µM (active) and inactive in assay [7]; 25 µM (active) and 24.5 µM (active) in assay [12]; 31.2 µM (active) and 30.6 µM (active) in assay [20]. The Potency entry in assay [2], in [4], in assay [10], in assay [19], in assay [15] and in [16] was “inactive” each time. The outcome in assay [3], in assay [6], in [11] and in assay [14] was inactive.
On to `NCCc1ccc(O)cc1`, for which the max response in [1] is -18.4% (inactive) and 1.96% (inactive). For the same molecule, the Potency result in assay [18], in [4], in assay [5], in assay [7], in [8] and in assay [9] was “inactive” each time. For the same molecule, the Potency entry in assay [10], in assay [12], in assay [19], in assay [15] and in assay [16] was “inactive” throughout. Also, the result in [3], in [6], in assay [11], in assay [13], in assay [14] and in assay [17] was inactive.
In the case of `CC(C)NC(=O)N1CC(=O)N(c2cc(Cl)cc(Cl)c2)C1=O`, the Potency result in assay [18], in assay [2], in [4], in [5], in assay [7] and in [9] was “inactive” throughout. The Potency entry in assay [10], in [12], in assay [19], in assay [15] and in assay [16] was “inactive” each time. The call in [3], in assay [6], in [11], in assay [13], in assay [14] and in assay [17] was inactive.
`[O-][Cl+2]([O-])O`: the max response in assay [1] was 11.8% (inactive) and -2.78% (inactive). The Potency entry in assay [18], in assay [4], in [5], in [7], in assay [9] and in assay [10] was “inactive” in each case. Also, the Potency entry in [12], in assay [19], in assay [15] and in assay [16] was “inactive” each time. The result in [3], in assay [6], in assay [11], in [13] and in [14] was inactive.
